Drawing on PubChem BioAssay AID1259416 (Broad Institute, 2018), this text covers activity change, negative = inhibition for 80 molecules.

Values joined by “and” are separate entries in the source; they are usually repeats but may differ in a detail not shown here. Equal entries are not always repeated. The whole screen tested about 69,000 compounds, of which about 2,600 (3.8%) were called active. Cut-off read from the data, not from the text of the source: active = activity change below about -70% (passing the limit was not always enough); inconclusive = no clear call, values can overlap the other calls. Only a selection was taken, and actives are over-represented in it overall.

This experiment is described as follows: inhibitors of Toxoplasma growth in IFN-γ-primed hosts – cell-based, primary screen (AID 1259416).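 Note: host cells are HeLa cells infected with Toxoplasma gondii.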 To be noted: Toxoplasma gondii growth in IFN-gamma-treated host cells; active compounds read low; concentration not given here.
On to `CCN(CC)C(=O)[C@@H]1C[C@H](N)CN1C(=O)Cc1ccc(F)c(C)c1`, for which the activity change, negative = inhibition is 3.3% (inactive). The result for `c1ccc(C2CCCN2Cc2ccc3occc3c2)nc1` (stereo not given) reads 2.99% (inactive).

Regarding `Cc1cccc(Cl)c1NC(=O)N1CCN(CC(C)C)C(=O)C1C` (stereo not given), the activity change, negative = inhibition was -2.03% (inactive). The result for `CCC(C)N(Cc1ccncc1)C(=O)Cc1nc(C)sc1C` (stereo not given) reads 46% (inactive).

Turning to `CCc1cnc(N2[C@H](C#N)[C@H](c3ccccc3-c3ccccc3C)[C@H]2CO)s1`, the activity change, negative = inhibition was 18.5% (inactive). The result for `COC(=O)Nc1nc2ccc(C(=O)C3CC3)cc2[nH]1` reads -69.3% (inactive); that for `COc1cccc(-n2c(=O)c(C(=O)NC(C)c3ccccc3)c(O)c3cccnc32)c1` (stereo not given), -12.7% (inactive); that for `CCCc1ccc(N2C(=O)C3CCC(C)CC3C2=O)cc1` (stereo not given), 7.51% (inactive). The result for `Brc1ccc(CSc2cccc3cccnc23)cc1` reads -110% (active).

Consider `C[C@@H]1CN([C@@H](C)CO)C(=O)c2cc(NS(=O)(=O)c3ccccc3)ccc2O[C@@H](C)CCCCO[C@H]1CN(C)C(=O)C1CCCCC1`, for which the activity change, negative = inhibition was -14.8% (inactive). The result for `Cc1nn(-c2ccccc2)c(C)c1-c1ccnc(NCc2cnc3ccccn23)n1` reads -82.8% (active). The result for `Cc1ccc(-c2cc(C(=O)Nc3ccc4c(c3)N(S(C)(=O)=O)CCC4)[nH]n2)cc1` reads -78.5% (active). Take `CC(C)(C)c1ccc(Oc2ccc(NC(=O)Cc3cccs3)cn2)cc1`: the activity change, negative = inhibition was -76.9% (active). The result for `CC[C@]1(O)CC2CN(CCc3c([nH]c4ccccc34)[C@@](C(=O)OC)(c3cc4c(cc3OC)N(C=O)[C@H]3[C@@](O)(C(=O)OC)[C@H](OC(C)=O)[C@]5(CC)C=CCN6CC[C@]43[C@@H]65)C2)C1` (stereo not given in full) reads -82.9% (active) and -87.1% (active); that for `Cc1cc(-c2ccccc2CN2CCOCC2)ccc1NC(=O)c1cccnc1`, -6.76% (inactive); that for `Cc1ncc(C(=O)NCCCn2ccc3ccccc32)c(C)n1`, 2.92% (inactive).

Regarding `CCCCc1ncc(CN2CCN(c3ccccc3OC)CC2C)[nH]1` (stereo not given), the activity change, negative = inhibition is -2.06% (inactive). On to `CS(=O)(=O)Nc1ccc(-n2cnc(-c3ccccc3)c2)cn1`, for which the activity change, negative = inhibition was 11.6% (inactive).

As to `O=C(c1nc2sccn2c1CN1CCC(c2ccccc2Cl)C1)N1CCCCC1` (stereo not given), the activity change, negative = inhibition was 1.45% (inactive).

On to `CCC(NC(=O)CCn1c(C)cc2ccccc21)c1cccnc1` (stereo not given), for which the activity change, negative = inhibition was 0.306% (inactive). Take `O=C(Nc1ccc(OCc2ccccc2)cc1)OCC1CN(Cc2ccccc2)CCO1` (stereo not given): the activity change, negative = inhibition was -88.7% (active). The result for `Cc1ccc(Cl)cc1NC(=O)c1nnn(Cc2nc(-c3cccc(Cl)c3)oc2C)c1C` reads 55.8% (inactive); that for `Cc1nc(-c2cccc(F)c2)sc1CCNC(=O)C12CC3CC(CC(C3)C1)C2`, -46.4% (inactive). As to `COCC(=O)Nc1ccc(-c2nc(Cn3nc(C)cc3C)c(C)o2)cc1`, the activity change, negative = inhibition was -41.3% (inactive).

Turning to `CCc1ccccc1NC(=O)c1nnn(Cc2nc(-c3ccccc3C)oc2C)c1C`, the activity change, negative = inhibition was -107% (active). The result for `COc1ccccc1-n1cc(CNC(=O)c2ccc(=O)n(C)c2)cn1` reads 1.65% (inactive); that for `CCOC1C2CCC1N(S(=O)(=O)c1cccc(C)c1)CCO2` (stereo not given), 16.8% (inactive).

As for `Cc1cccc(C2c3[nH]c4ccccc4c3CCN2C(=O)C(=O)CCc2ccccc2)n1` (stereo not given), the activity change, negative = inhibition is -13.8% (inactive). The result for `O=C(Cn1ncc2c(N3CCN(c4ccccn4)CC3)ncnc21)Nc1cc(F)ccc1F` reads -34% (inactive). As for `CC(C)N1CCN(C(=O)c2csc(-c3ccc(N4CCCC4)nc3)n2)CC1`, the activity change, negative = inhibition is -27.3% (inactive). Take `CCS(=O)(=O)N1CCC2(CC1)Nc1ccc(C)c(C)c1-n1cccc12`: the activity change, negative = inhibition was 28% (inactive).

On to `O=C1N[C@H](c2ccccc2)COCc2cn(nn2)CC[C@H]1Cc1cccc(Cl)c1`, for which the activity change, negative = inhibition was -2.88% (inactive). For the molecule `Cc1cc(C(=O)N2CCc3c(COCCN(C)C)cncc3C2)no1`, the activity change, negative = inhibition was -28.8% (inactive). Take `CC1CCCN(C(=O)CCNc2c(-c3ccc(F)cc3)nc3cnccn23)C1` (stereo not given): the activity change, negative = inhibition is 229% (inactive). For the molecule `CN1C(=O)c2cc(NS(=O)(=O)c3ccccc3F)ccc2OC[C@@H]2O[C@@H](CC(=O)NC3Cc4ccccc4C3)CC[C@@H]21`, the activity change, negative = inhibition was -28.5% (inactive).

Regarding `CC(C)(C)c1nc(-c2cccc(NS(=O)(=O)c3c(F)cccc3F)c2F)c(-c2ccnc(N)n2)s1`, the activity change, negative = inhibition was -83.7% (active). The result for `Cc1nc2ccccc2c(=O)n1-c1cccc2ccccc12` reads 0.633% (inactive); that for `CCOCCn1nc(C)cc1C(=O)N1CCCC2(CNC(=O)O2)C1` (stereo not given), -0.947% (inactive); that for `CC1(C)CC(=O)c2cnc3cc(-c4ccccc4)nn3c2C1`, -86.8% (active). The result for `C[C@@H]1CN([C@H](C)CO)C(=O)c2c(c3ccccc3n2C)-c2ccccc2CO[C@H]1CN(C)C(=O)[C@@H](Cc1ccccc1)N(C)C` reads -51.4% (inactive).

As for `Cc1nn(C)cc1-c1c(-c2ccccc2)ncn1CCNC(=O)c1ccncc1`, the activity change, negative = inhibition was -3.05% (inactive). The result for `C[C@@H]1COCCN1c1cc(C2(S(C)(=O)=O)CC2)nc(-c2cccc3[nH]ccc23)n1` reads -82.8% (active); that for `Cc1cccnc1CN(C)C(=O)c1cc(CN2CCC(Cc3ccccc3)CC2)on1`, 9.1% (inactive). The result for `COc1ccc(C(=O)N2CC(C(=O)N3CCOCC3)C3(CCOCC3)C2)cc1` (stereo not given) reads 2.42% (inactive). The result for `O=C(CC1CC1)N1CC[C@@H]2[C@H](CO)Nc3ccc(-c4ccc(F)cc4)cc3[C@@H]21` reads -30.6% (inactive).

As for `CC(C)CNC(=O)c1ccc2c(c1)C(c1ncn(C(C)C)n1)CN2C(=O)c1ccccc1` (stereo not given), the activity change, negative = inhibition is -46.3% (inactive).

Take `Clc1ccc(-c2noc3c2CN(CCn2cc(Cl)cn2)CC3)cc1`: the activity change, negative = inhibition is -72.1% (active).

Consider `Cc1ccc(Nc2nc(-c3nnc(-c4cccc(C)c4)o3)nc3ccccc23)cc1`, for which the activity change, negative = inhibition is 96.2% (inactive). The result for `COc1cc(-c2nc(CN3[C@@H]4CC[C@H]3CNC(=O)C4)c(C)o2)cc2c1OCO2` reads -3.36% (inactive). Regarding `COCCNC(=O)C[C@@H]1CC[C@H]2[C@H](COc3ccc(NS(=O)(=O)c4ccc(Cl)cc4)cc3C(=O)N2C)O1`, the activity change, negative = inhibition was -37.6% (inactive).

Regarding `Cc1nc(N)nc(C)c1CC(=O)N1CCC2(CCOCC2)CC1`, the activity change, negative = inhibition is -82.2% (active). The result for `CS(=O)(=O)N1CCO[C@H]2[C@@H](OCc3cccnc3)CC[C@H]21` reads 37.3% (inactive); that for `CN(C)c1ncccc1CNC(=O)c1cnc2c(c1)nnn2C`, 2.4% (inactive); that for `C[C@@H]1CCCCO[C@@H](CN(C)Cc2ccncc2)[C@H](C)CN([C@H](C)CO)C(=O)c2cc(NC(=O)Cc3ccccc3)ccc2O1`, 318% (inactive). The result for `O=C1NCC(CN2CCOc3c(O)cc(-c4csc5ccccc45)cc3C2)O1` (stereo not given) reads -76.2% (active). For the molecule `CC1=C(C(=O)NCCCN2CCCCC2)C2(CCN(S(C)(=O)=O)CC2)OC1=O`, the activity change, negative = inhibition was 16.4% (inactive). Regarding `Cc1cccc(C(=O)N2CCC3(CC2)CC(CC(=O)NCC2CC2)c2ccccc2O3)n1` (stereo not given), the activity change, negative = inhibition was 0.492% (inactive).

Regarding `COC(=O)c1cc2n(n1)CCCN(C(=O)COc1ncnc3ccccc13)C2`, the activity change, negative = inhibition is 2.6% (inactive).

On to `COCCN1CCO[C@@H]2CN(Cc3ccccc3F)C[C@@H]2C1`, for which the activity change, negative = inhibition is -4.47% (inactive).

`COc1cc(NC(=O)Nc2cccc(CNC(=O)O[C@H]3CCOC3)c2)ccc1-c1cnco1`: the activity change, negative = inhibition was -72.9% (active). The result for `COc1ccc2c(c1)NC1(CCN(S(=O)(=O)c3ccc(F)c(Cl)c3)CC1)c1cccn1-2` reads 11.3% (inactive). The result for `COCc1ncc(CN2CCC(Cc3cccc(C(=O)O)c3)C2)cn1` (stereo not given) reads 3.4% (inactive); that for `CCc1cccc(NC(=O)c2c(O)c3cccnc3n(-c3cccc(F)c3)c2=O)c1`, -96.6% (active); that for `COCCC(=O)N1CCN(CC2CC2)c2nc(C)ccc2C1`, -15.5% (inactive). Regarding `C/C=C/c1ccccc1[C@@H]1[C@@H](CO)N(C(=O)CN2CCOCC2)[C@H]1C#N`, the activity change, negative = inhibition is 18.7% (inactive).

With `FC(F)(F)c1cccc2c(N3CCN(C4CCOCC4)CC3)ccnc12`, the activity change, negative = inhibition was -46.1% (inactive). The result for `O=C(Nc1cnc2n1CCCC2)c1ccccc1-n1cncn1` reads -1.83% (inactive); that for `C[C@H]1CN([C@@H](C)CO)C(=O)c2cccc(NC(=O)C3CCOCC3)c2O[C@@H]1CN(C)C(=O)Nc1cccc2ccccc12`, 5.47% (inactive); that for `CS(=O)(=O)N1CCCC1c1cccc(Nc2nccs2)n1` (stereo not given), -21.8% (inactive). The result for `COc1ccccc1CNC(=O)c1c(O)c2cccnc2n(-c2ccccc2)c1=O` reads -37.8% (inactive); that for `CNc1cc(-c2cc(C(C)C)nc(C(F)(F)F)n2)c2cc[nH]c2n1`, -83.6% (active); that for `O=C(Cc1ccccn1)N1[C@@H]2CNc3ccccc3[C@@H]2[C@@H]1CO`, 1.07% (inactive).

`O=C(Nc1nc(-c2ccc(Br)cc2)cs1)c1c(O)c2ccccc2[nH]c1=O`: the activity change, negative = inhibition is 8.75% (inactive).

For the molecule `C[C@@H]1CN([C@H](C)CO)C(=O)c2cc(NC(=O)NC3CCCCC3)ccc2O[C@@H](C)CCCCO[C@H]1CN(C)S(C)(=O)=O`, the activity change, negative = inhibition was -35.8% (inactive).

`O=C(Sc1cccs1)c1csc(C2COc3ccccc3O2)n1` (stereo not given): the activity change, negative = inhibition is -96.7% (active).

`COc1cc(CCC(C)NC(=O)c2ccc(C)cc2)ccc1OC(=O)c1ccc(C)cc1` (stereo not given): the activity change, negative = inhibition is -12.5% (inactive). Regarding `C[C@H]1CN([C@@H](C)CO)C(=O)c2ccccc2-c2ccccc2CO[C@H]1CN(C)C(=O)Nc1ccc(-c2ccccc2)cc1`, the activity change, negative = inhibition was -62.1% (inactive). The result for `O=C(c1cn(-c2ccccc2)nn1)N(Cc1ccsc1)CC1CCCO1` (stereo not given) reads 1.85% (inactive); that for `CC1(C)Cc2cc(-c3cncn3CCNC3CCS(=O)(=O)C3)ccc2O1` (stereo not given), 2.55% (inactive); that for `CC(C(=O)NCc1ccccc1F)N(c1ccccc1)S(C)(=O)=O` (stereo not given), 12.1% (inactive).
